# Assay results taken from PubChem BioAssay (NCATS).
# “And” between values parts separate entries of the source, which are not always exact repeats. Equal values may be shown once. Results filed as inconclusive are left out. A call without a number means that no potency is given here. The source made the active and inactive calls. Unless noted, calls come from the whole dose curve; as a rule, active = well fitted curve in the direction sought with a large enough effect; inconclusive = small, poorly fitted or top-dose-only effect, or another doubt; inactive = no such curve, though single readings can be large; an effect the other way counts as inactive or inconclusive.
# Tests used:
# [1] = molecular target: Calcium and integrin-binding protein 1 (Homo sapiens) (UniProt Q99828); experiment: Primary qHTS for Identification of Calcium Integrin Binding Protein 1 (CIB1) Competitor (AID 1508620);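 note: GST tagged CIB1 binding a fluorescein labelled alphaIIb integrin peptide tracer; top concentration of the series differs between compounds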
# Outline: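 Fluorescence polarization competition: GST-tagged CIB1 (1 uM final) preincubated with compound 15 min at room temperature, then FITC-labelled alphaIIb peptide (100 nM final) added. After 15 min at room temperature, polarization read at Ex 480/Em 540.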
# [2] = molecular target: Protein phosphatase 1D (Homo sapiens) (UniProt O15297); experiment: Rhodamine-PBP qHTS Assay for Modulators of WT P53-Induced Phosphatase 1 (WIP1) (AID 1347425)
# Outline: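 The read-out is the change in Rhodamine-PBP fluorescence (f1 - f0, ex 525/em 598 nm) as Pi is released, read each minute for 11 min. Final reaction: 5 nM WIP1, 10 uM phosphopeptide VEPPL-pS-QETFS, 10 uM Rh-PBP, 50 mM Tris-HCl pH 7.5, 30 mM MgCl2. Compound was preincubated with enzyme for 1 hour at room temperature.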
# [3] = Primary qHTS for inhibitors of La Crosse Virus (LACV) - induced cell death in SH-SY5Y cells (AID 1508616);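 note: top concentration of the series differs between compounds; higher means more rescue of cells from virus-induced death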
# Outline: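 Screening measures cell viability in LACV-infected SH-SY5Y cultures. Compound was added before virus (0.01 MOI), and ATP was detected by luminescence 6 days later.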
# [4] = Primary qHTS for small molecule stabilizers of the endoplasmic reticulum resident proteome: Secreted ER Calcium Modulated Protein (SERCaMP) assay (AID 1508630)
# Outline: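 The SH-SY5Y reporter protocol was run at 3 concentrations up to 38.3 uM (primary) or 11 concentrations (follow-up): 16 h compound, 100 nM thapsigargin for 4 h, then extracellular luciferase luminescence.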
# [5] = A High-Content qHTS Against Drug Library for the Identification of Small Molecules that Inhibit DYT1 Early Onset Primary Dystonia-Associated Cell Pathology (AID 1645839; calls by dose curve; note: series mostly up to about 46 µM)
# Outline: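 Cells were seeded and left for 24 h, then dosed with compound alongside tetracycline induction of mutant EGFP-TorsinA. They were incubated for 48 h, fixed in 4% paraformaldehyde, permeabilized and imaged for mislocalization (%pathology) and cell count.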
# [6] = molecular target: Cytochrome P450 2D6 (Homo sapiens) (UniProt P10635); experiment: Cytochrome P450 family 2 subfamily D member 6 (CYP2D6) small molecule antagonists: luciferase biochemical (cell-free) qHTS assay (AID 1645840; active = well fitted curve in the direction sought with a large enough effect in the repeat runs; an effect the other way counts as inactive or inconclusive; note: nearly all actives have a fitted effect of over 55% in size; note: potency is the fitted concentration of half-maximal effect)
# Outline: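 P450-Glo CYP2D6 system: proluciferin substrate converted by enzyme to luciferin, read by luminescence proportional to activity. Enzyme-substrate mix with compound 10 min at room temperature, then NADPH regeneration 1 h before detection reagent.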
# [7] = molecular target: Calcium and integrin-binding protein 1 (Homo sapiens) (UniProt Q99828); experiment: Confirmatory qHTS for Identification of Calcium Integrin Binding Protein 1 (CIB1) Competitor (AID 1508617); note: potency is the fitted concentration of half-maximal effect; nearly all actives have a fitted effect of over 65% in size
# Outline: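 Compounds at up to 114 uM final met 1 uM GST-tagged CIB1 for 15 min at room temperature (HEPES pH 7.4, 5 mM CaCl2). FITC-labelled alphaIIb peptide, 100 nM, added; polarization read after 15 min more.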
# Sequence of Calcium and integrin-binding protein 1 (Homo sapiens) (Q99828 whole entry, looked up): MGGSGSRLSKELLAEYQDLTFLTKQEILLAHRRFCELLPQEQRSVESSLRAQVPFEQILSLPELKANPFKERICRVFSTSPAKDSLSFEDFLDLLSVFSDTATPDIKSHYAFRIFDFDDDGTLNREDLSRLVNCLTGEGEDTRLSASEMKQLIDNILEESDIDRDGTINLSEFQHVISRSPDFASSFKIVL
# Sequence of Cytochrome P450 2D6 (Homo sapiens) (P10635 whole entry, looked up): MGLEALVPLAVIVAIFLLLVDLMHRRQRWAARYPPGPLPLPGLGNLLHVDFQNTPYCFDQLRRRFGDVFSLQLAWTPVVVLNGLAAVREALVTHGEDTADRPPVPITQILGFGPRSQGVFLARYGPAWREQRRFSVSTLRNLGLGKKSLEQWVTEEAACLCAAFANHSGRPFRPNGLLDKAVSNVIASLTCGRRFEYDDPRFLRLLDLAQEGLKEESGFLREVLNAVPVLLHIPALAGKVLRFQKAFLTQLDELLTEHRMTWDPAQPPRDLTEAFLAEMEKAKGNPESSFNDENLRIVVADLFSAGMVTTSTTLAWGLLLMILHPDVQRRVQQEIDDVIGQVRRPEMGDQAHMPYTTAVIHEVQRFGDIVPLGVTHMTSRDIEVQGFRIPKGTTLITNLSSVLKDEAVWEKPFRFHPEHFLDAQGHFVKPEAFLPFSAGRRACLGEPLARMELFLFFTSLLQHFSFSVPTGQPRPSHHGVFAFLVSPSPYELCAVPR
# Sequence of Protein phosphatase 1D (Homo sapiens) (O15297 whole entry, looked up): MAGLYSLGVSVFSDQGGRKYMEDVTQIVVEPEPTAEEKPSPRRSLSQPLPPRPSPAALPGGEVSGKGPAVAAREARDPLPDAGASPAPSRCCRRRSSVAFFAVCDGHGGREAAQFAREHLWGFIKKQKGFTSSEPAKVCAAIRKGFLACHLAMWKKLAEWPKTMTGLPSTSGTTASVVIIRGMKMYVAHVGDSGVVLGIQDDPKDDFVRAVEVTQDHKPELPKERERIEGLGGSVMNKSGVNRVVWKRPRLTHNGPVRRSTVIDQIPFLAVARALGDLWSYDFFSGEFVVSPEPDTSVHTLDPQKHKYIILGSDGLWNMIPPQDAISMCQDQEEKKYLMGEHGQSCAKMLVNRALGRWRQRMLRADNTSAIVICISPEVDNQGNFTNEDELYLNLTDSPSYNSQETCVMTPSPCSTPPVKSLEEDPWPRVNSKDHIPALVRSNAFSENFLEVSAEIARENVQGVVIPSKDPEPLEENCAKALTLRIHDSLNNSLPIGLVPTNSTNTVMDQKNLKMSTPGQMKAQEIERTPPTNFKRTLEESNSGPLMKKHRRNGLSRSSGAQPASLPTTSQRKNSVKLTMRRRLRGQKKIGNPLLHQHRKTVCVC
smiles,measurement,setting,value
CNC(=O)Nc1ccc(-c2nc(N3CC4CCC(C3)O4)c3cnn(C4CCC5(CC4)OCCO5)c3n2)cc1,Potency,[1],inactive
Cc1cnn(C)c1C(=O)Nc1cc(Nc2ccc3c(C=Cc4ccccn4)n[nH]c3c2)ccc1F,Potency,[1],inactive
Nc1ccn(C[C@@H](CO)OCP(=O)(O)O)c(=O)n1,Potency,[1],inactive
COC1=C(OC)C(=O)C(CC=C(C)CCC=C(C)CCC=C(C)CCC=C(C)CCC=C(C)CCC=C(C)CCC=C(C)CCC=C(C)CCC=C(C)CCC=C(C)C)=C(C)C1=O,Potency,[1],inactive
CC1(C)O[C@@H]2C[C@H]3[C@@H]4CCC5=CC(=O)C=C[C@]5(C)[C@@H]4[C@@H](O)C[C@]3(C)[C@]2(C(=O)CO)O1,outcome,[2],inactive
same,outcome,[3],inactive
same,Potency,[1],inactive
same,outcome,[4],inactive
same,outcome,[5],inactive
same,Potency,[6],inactive
Cc1coc2c1C(=O)C(=O)c1c-2ccc2c(C)cccc12,Potency,[7],39.8 µM (active)
same,Potency,[1],inactive
same,Potency,[6],3.38 µM (active)
Cc1cn([C@@H]2O[C@H](CO)[C@@H](O)[C@H]2F)c(=O)[nH]c1=O,outcome,[2],inactive
same,outcome,[3],inactive
same,Potency,[1],inactive
same,outcome,[5],inactive
same,Potency,[6],inactive
CCOC(=O)[C@H](CCc1ccccc1)N[C@@H](C)C(=O)N1[C@@H](C(=O)O)C[C@H]2CCC[C@@H]21,Potency,[1],inactive
CC(C)c1cnn2c(NCc3ccccc3)cc(NCCCCCCN)nc12,Potency,[1],inactive
COc1ccnc2[nH]cc(C(=O)C(=O)N3CCN(C(=O)c4ccccc4)C[C@@H]3C)c12,Potency,[1],inactive
Cc1ccc(-n2[nH]c(C)c(N=Nc3cccc(-c4cccc(C(=O)O)c4)c3O)c2=O)cc1C,outcome,[3],inactive
same,Potency,[6],4.9 µM (active) and 7.56 µM (active)
